# Most compounds without a hit are left out; they make up all but 3.5% or so of the library.
# TEAD-YAP inh: TEAD-YAP interaction inhibition; 640,000 compounds, 1.4% hits; HEK-TIYL cells, TEAD-Gal4/YAP UAS-luciferase luminescence; inhibition, % at 9.12 µM; in the data active means inhibition above about 32%;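 further: 0% = median of test compound wells and 100% = reference inhibitor wells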
# MITF inh: blocks human microphthalmia-associated transcription factor; AID 1259374; inhibition, % at 2.6 µM; 650,000 compounds, 0.91% hits; AlphaScreen MITF homodimerization, bead proximity signal; in the data active means inhibition above about 50%;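 further: 0% = vehicle wells with protein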
# GPR151 ag: activators of human GPR151 | AID 1508602 | activation, % at 11.2 µM | 650,000 compounds, 1% hits | PathHunter beta-arrestin GPR151 cells, luminescence; in the data active means activation above about 4.9%;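 further: 0% = median of compound wells and 100% = cells with positive control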
# Target sequence (Q8TDV0 whole entry, looked up): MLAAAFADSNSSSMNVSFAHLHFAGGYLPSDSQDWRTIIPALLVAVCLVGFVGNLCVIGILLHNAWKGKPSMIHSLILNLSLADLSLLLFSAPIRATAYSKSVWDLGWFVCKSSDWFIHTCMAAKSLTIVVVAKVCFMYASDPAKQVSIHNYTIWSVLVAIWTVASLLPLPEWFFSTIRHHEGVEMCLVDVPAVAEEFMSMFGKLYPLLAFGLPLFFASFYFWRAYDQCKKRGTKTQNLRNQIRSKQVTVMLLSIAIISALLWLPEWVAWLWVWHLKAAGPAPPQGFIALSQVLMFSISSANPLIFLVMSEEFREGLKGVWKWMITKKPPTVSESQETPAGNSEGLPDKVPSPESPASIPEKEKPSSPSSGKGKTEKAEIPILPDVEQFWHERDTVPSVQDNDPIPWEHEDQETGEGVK
# FBW7 act: human FBW7 E3 ligase activation, primary screen; Q969H0; normalized activity (activation), % at 26.1 µM; 650,000 compounds, 0.13% hits; AlphaScreen FBW7–phospho-cyclin E peptide binding, activator screen; in the data active means normalized activity above about 1.9%;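 further: purified mutant Fbw7 with reduced substrate affinity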
# An asterisk follows results filed as active.
SMILES,TEAD-YAP inh,MITF inh,GPR151 ag,FBW7 act
Cc1cccc(NC(c2cccc(F)c2)c2ccc3cccnc3c2O)n1 (centres undefined),40.3*,5.1,-1.3,-0.2
Cc1[nH]ncc1-c1ccc(NC(=O)C2COc3ccccc3C2)cc1 (centres undefined),41.4*,-5.5,2.5,0.0
Cn1cc(S(=O)(=O)N2CCc3ccccc32)cc1C(=O)NC(C)(C)C,37.4*,-10.9,0.6,0.0
CCOc1ccc2ccc(OCC)c(/C=C3/NC(=S)NC3=O)c2c1,56.6*,-2.9,-0.8,-0.2
O=C(CC1C(=O)NCCN1CC1CCCCC1)NC1CCC1 (centres undefined),-2.8,6.6,1.3,0.2
COC(=O)c1ccc2nc(-c3cccc(N)c3)cn2c1,77.7*,-0.1,-8.6,0.1
O=C(Nc1ccc(Oc2ccc([N+](=O)[O-])c3cnccc23)cc1)c1ccco1,39.4*,19.4,-2.1,0.1
N#C/C(=C\c1ccc(O)c(Br)c1)c1nc(-c2ccc3c(c2)OCO3)cs1,-10.6,0.9,-0.1,0.1
CCOC(=O)/C(C(C)=O)=C(\C=C\N(C)C)N(C)C,13.8,1.4,0.5,-0.1
N=C1c2ccccc2CN1CC(=O)c1ccc2c(c1)OCCO2,77.5*,2.1,-7.3,-0.1
COc1ccc(-c2c[n+](CC(=O)c3cccc([N+](=O)[O-])c3)c3n2CCCC3)cc1,4.6,9.6,-2.2,0.5
COCc1nnc(NC(=O)c2ccc([N+](=O)[O-])cc2Cl)s1,-41.1,0.6,-1.1,0.1
OC1CCN(c2ncn(-c3ccc(Nc4nccc(-c5cccc(N6CCOCC6)c5)n4)cc3)n2)CC1,81.8*,-9.1,0.7,0.1
CN(C)CCN(C(=O)CCl)C1CCS(=O)(=O)C1 (centres undefined),8.9,18.3,-0.2,0.5
Cc1ccc(NC(=O)c2cnn3ccccc23)cc1C,65.5*,-5.3,-3.3,-0.1
CC(C)(C)CC(=O)N1CCc2cc(-c3csc(NC(=O)c4cccnc4)n3)ccc21,35.8*,2.2,-0.4,0.2
CCCCCN1C=CC(=C2C(=O)c3ccccc3C2=O)C=C1,95.2*,14.0,-8.2,1.5
COc1cc(/C=N\NC(=O)COc2cc(C)ccc2C(C)C)cc(OC)c1O,36.4*,11.2,-1.4,0.2
O=C(Nc1nccs1)c1cc(Br)c(Br)s1,-56.1,9.3,-1.4,0.1
COc1cc(OC)cc(C(=O)c2ccc(C(=O)Nc3cc(C(C)C)c(O)cc3C)cc2)c1,46.7*,-1.1,0.2,0.1
CCNc1ccc(C(=O)N/N=C(\C)c2cccs2)cc1[N+](=O)[O-],50.2*,15.5,-0.7,-0.1
CCOC(=O)c1c(NC(=O)C2C3C=CC(C3)C2C(=O)O)sc2c1CCC2 (centres undefined),18.8,1.3,-0.7,0.0
Cc1ncc(CN2CCCC(CNC(=O)c3n[nH]c4ccccc34)C2)s1 (centres undefined),5.3,-0.5,-0.4,0.1
CCCCOc1ccccc1NC(=O)C(F)(OC)C(F)(F)F (centres undefined),36.2*,13.7,-0.2,0.9
CCc1ccc2nc(SCC(=O)NC(C)(C)C)c(C#N)cc2c1,6.2,9.3,-1.6,0.3
SMILES,TEAD-YAP inh,MITF inh,GPR151 ag,FBW7 act
CCOc1ccc(-c2cc(C(=O)N/N=C(\C)c3cccs3)[nH]n2)cc1,60.1*,9.9,-1.0,0.3
CCOC(=O)c1cccc(Nc2cc(C)nc3c(C)cc(C)cc23)c1,-9.4,16.8,0.8,0.9
COc1cc(C(C)=O)ccc1OCC(=O)Nc1nccs1,56.0*,7.5,-6.1,-0.1
c1ccc(-n2cnc3c(NCCN4CCOCC4)nc(Nc4ccncn4)nc32)cc1,29.1,10.1,-0.7,0.1
Cc1cc(O)c(C)c(O)c1/C=N\NC(=O)CNC(=O)C(c1ccccc1)c1ccccc1,32.9*,16.9,0.0,0.1
CCC(c1nnnn1CCC(C)C)N1CCN(C)CC1 (centres undefined),4.6,1.7,-0.1,-0.1
CC1=C(C(=O)OCCOC(C)C)C(c2ccccc2Cl)NC(=O)N1 (centres undefined),7.0,3.0,0.2,0.0
Clc1nc(NC2CCCC2)c2ccccc2n1,60.0*,14.8,-0.5,0.3
COc1cccc(-c2ocnc2C(=O)N2CCN(C(C)=O)CC2)c1,2.4,11.6,0.4,-0.1
O=S(=O)(Nc1ccc2c(c1)OCCO2)c1ccc(Cl)cc1,-7.8,5.1,-0.5,0.0
CC(Oc1ccc(Br)cc1)C(=O)Nc1ccccc1 (centres undefined),0.9,-15.8,-1.1,-0.2
NC(=O)c1cc(NC(=O)c2ccccc2)ccc1N1CCOCC1,-45.7,15.7,0.9,1.1
Nc1cccc(-c2nc(NCCCN3CCCC3=O)c3ncn(-c4ccsc4)c3n2)c1,62.4*,12.6,-0.1,0.2
CC(=O)Oc1cccc(N2C(=O)c3ccc([N+](=O)[O-])cc3C2=O)c1,0.0,5.4,1.0,-0.1
COc1ccc(C(=O)Nn2c(SCc3ccc(C)cc3)nc3ccccc3c2=O)cc1,38.0*,-3.3,2.1,-0.1
OCC1CCCN1c1nc(NCCN2CCOCC2)c2ncn(-c3ccsc3)c2n1 (centres undefined),60.8*,12.4,-0.3,0.0
COc1ccc2ccccc2c1CN1CCN(C(=O)c2cccnc2)CC1,0.4,50.1,-0.7,0.1
OCc1cccc(-c2cnn3c(N4CCC[C@H]4CO)ccnc23)c1,66.3*,-15.1,1.5,-0.3
CCOC(=O)CCCSc1nc(N)c2c3c(sc2n1)CCCC3,87.8*,6.8,-0.3,0.0
C/C(Cn1nc([N+](=O)[O-])cc1C)=N/NC(=O)c1cc(O)c(O)c(O)c1,7.9,55.7*,0.4,-0.5
CC(=O)C1=C(O)CC(C)(C)CC1=NCCc1ccccc1,-9.4,8.2,0.4,-0.1
COc1cc(S(=O)(=O)N2CCCc3ccccc32)ccc1Cl,58.4*,4.8,0.4,0.9
O=C(O)C1CCN(C(=O)N2CCOc3ccccc32)CC1,-3.2,-0.6,-0.4,0.1
CCC(C(=O)N1CCC(n2nnc3ccccc3c2=O)CC1)c1ccccc1 (centres undefined),2.9,10.2,0.4,-0.1
Cc1cccc(OCc2n[nH]c(=S)n2-c2ccccc2C)c1,3.0,20.7,0.1,0.1
SMILES,TEAD-YAP inh,MITF inh,GPR151 ag,FBW7 act
N#CC(NC(=O)c1ccc(Cl)cc1)=C(Cl)Cl,37.2*,32.0,-0.7,0.7
CCCCN(C)c1nc(N)c([N+](=O)[O-])c(N2CCOCC2)n1,1.8,0.1,4.8,0.0
O=C(NC1(c2ccccc2)CC1)c1cc(COc2ccc3ncccc3c2)on1,58.4*,-4.9,-0.3,-0.1
CCOCCOC(=O)c1[nH]c2c(c1C)C(=O)CC(c1ccccc1)C2 (centres undefined),48.9*,8.8,-0.1,0.1
Cc1ccccc1NC(=O)C(=O)N/N=C/c1ccccc1O,2.0,52.2*,0.7,-0.3
CC(C)(C)c1csc(NC(=O)c2cccc(F)c2)n1,-44.8,-11.1,3.2,0.0
Fc1cc(-c2ccnc(Nc3cccc(CN4CCOCC4)c3)n2)cc(N2CCOCC2)c1,53.0*,3.3,-1.2,-0.2
NCc1nn(CCc2ccccn2)c(=O)c2ccccc12,59.0*,26.0,-0.3,0.8
O=S(=O)(NCc1cccs1)c1ccc(Cc2ccc(S(=O)(=O)NCc3cccs3)cc2)cc1,33.6*,7.1,1.0,0.1

# Screening data (PubChem)
